This is an account of results in PubChem BioAssay AID485346 (Sanford-Burnham Center for Chemical Genomics, 2010).

SMILES strings stand for the structures. Among all 330,000 compounds or so, about 10,000 (3%) were called active.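 Rule for the calls: active = inhibition of at least 50% at 8 µM in the primary screen; inactive = the rest.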 Many of the other results were omitted from the sample, so actives are more common in it than they were.

The target of this experiment is Protein Mdm4 (Homo sapiens) + E3 ubiquitin-protein ligase Mdm2 (Homo sapiens) (UniProt O15151+Q00987). The experiment is described as follows: inhibitors of human Mdm2-MdmX association, primary screen, cell-based, luminescence, split luciferase, SaOS-2, uHTS (AID 485346). Particulars: SaOS-2 split-luciferase Mdm2/MdmX complementation, at 8 µM, stronger effect = higher value.
Sequence of Protein Mdm4 (Homo sapiens) + E3 ubiquitin-protein ligase Mdm2 (Homo sapiens) (O15151 whole entry, looked up): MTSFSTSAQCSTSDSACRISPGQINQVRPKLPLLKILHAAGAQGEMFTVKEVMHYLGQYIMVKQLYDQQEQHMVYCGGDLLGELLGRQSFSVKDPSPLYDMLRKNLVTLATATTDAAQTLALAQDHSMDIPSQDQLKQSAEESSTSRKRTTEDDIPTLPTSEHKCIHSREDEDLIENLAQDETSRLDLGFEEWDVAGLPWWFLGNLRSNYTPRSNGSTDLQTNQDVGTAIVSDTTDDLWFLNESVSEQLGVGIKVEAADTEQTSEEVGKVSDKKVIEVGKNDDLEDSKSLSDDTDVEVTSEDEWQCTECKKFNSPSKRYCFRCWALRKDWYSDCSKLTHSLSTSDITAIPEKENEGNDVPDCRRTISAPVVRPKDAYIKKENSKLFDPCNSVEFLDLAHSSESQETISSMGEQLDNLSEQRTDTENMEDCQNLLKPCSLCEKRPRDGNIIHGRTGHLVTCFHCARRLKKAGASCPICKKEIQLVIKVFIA
Sequence of Protein Mdm4 (Homo sapiens) + E3 ubiquitin-protein ligase Mdm2 (Homo sapiens) (Q00987 whole entry, looked up): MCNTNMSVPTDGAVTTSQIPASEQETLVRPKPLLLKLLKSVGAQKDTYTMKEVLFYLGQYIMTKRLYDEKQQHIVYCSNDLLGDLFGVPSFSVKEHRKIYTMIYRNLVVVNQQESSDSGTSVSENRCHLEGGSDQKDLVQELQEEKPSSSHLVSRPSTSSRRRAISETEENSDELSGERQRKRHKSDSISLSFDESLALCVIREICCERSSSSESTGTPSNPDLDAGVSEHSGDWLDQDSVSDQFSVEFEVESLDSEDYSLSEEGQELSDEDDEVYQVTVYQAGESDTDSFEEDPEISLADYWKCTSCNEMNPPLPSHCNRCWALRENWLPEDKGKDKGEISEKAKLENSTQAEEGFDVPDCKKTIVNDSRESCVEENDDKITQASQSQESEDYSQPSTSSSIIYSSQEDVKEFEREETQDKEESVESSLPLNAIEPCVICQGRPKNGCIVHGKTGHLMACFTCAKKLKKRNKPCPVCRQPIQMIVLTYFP
Regarding `O=C(CCCN1C(=O)/C(=C/c2ccccc2)SC1=S)Nc1ccc(O)cc1`, the inhibition is 94.8% (active).

Consider `O=C(NNc1c2ccccc2nc2ccccc12)c1cc2ccccc2cc1O`, for which the inhibition is 35.2% (inactive). The same measure for `Cc1cccc(NC(=O)c2ccc(S(=O)(=O)N(C)CC3CCCO3)cc2)c1C` (stereo not drawn): 17.9% (inactive); for `O=C(Nc1ccc2c(c1)OCCO2)c1cnccn1`: -7.26% (inactive); for `CC1(C)Cc2c(sc3nc(SCC(=O)NCc4ccccc4)n(-c4ccccc4)c(=O)c23)CS1`: -3.67% (inactive). The same measure for `O=C(CSc1ccc(-c2ccc(Br)cc2)nn1)NCC1CCCO1` (stereo not drawn): -18.5% (inactive); for `CCc1cc2c(N3CCN(c4nnc(CC)s4)CC3)ncnc2s1`: 29.4% (inactive). For the compound `Cc1ccc(N2C(=O)CC(Sc3ncn[nH]3)C2=O)cc1` (stereo not drawn), the inhibition is 7.7% (inactive). The same measure for `COc1ccc(/C=C2\SC(=S)N(CCC(=O)Nc3ccccn3)C2=O)cc1OC`: 76.7% (active). Under `CCCCC(=O)Nc1ccc(C(=O)Nc2cc(C(F)(F)F)ccc2Cl)cc1` stands 21.2% (inactive); under `CCc1ccc(CNC(=O)C2CCN(c3nnc(C)c4c(C)n(-c5ccc(C)cc5)nc34)CC2)cc1`, 89% (active); under `COc1ccc(/C=C/c2c(-c3cccc(C)c3)oc3ccc(-c4ccc5c(c4)OCO5)cc23)cc1`, 6.97% (inactive).

On to `Cc1cnc(C(=O)N2CCCC(N3CCN(c4ccccc4F)CC3)C2)cn1` (stereo not drawn), for which the inhibition is 1.8% (inactive). Turning to `O=C(Nc1nonc1-c1ccc(Cl)cc1)c1ccco1`, the inhibition was 3.32% (inactive).

Consider `Cc1nn(CC(=O)NCCc2ccccc2)c(=O)c2cc3occc3n12`, for which the inhibition is 19% (inactive). The same measure for `CC(C)[C@@H](C(=O)O)N(Cc1cccc(CN([C@H](C(=O)O)C(C)C)S(C)(=O)=O)c1)S(C)(=O)=O`: 9.86% (inactive). The same measure for `O=C(COC(=O)c1cnccn1)Nc1ccc(Cl)cc1C(F)(F)F`: -11.4% (inactive); for `Cc1ccc2nc(-c3ccncc3)cc(C(=O)Nc3ccc4c(c3)OCCO4)c2c1`: 60.7% (active). Under `CN(C)S(=O)(=O)c1ccc(N2CCCC2)c(C(=O)Nc2ccc(Br)cc2F)c1` stands 16.4% (inactive). For the compound `Cc1c(C=O)c2ccccn2c1C(=O)c1ccncc1`, the inhibition was 22.9% (inactive). For the compound `COc1ccc(S(=O)(=O)N2CCCC(C(=O)Nc3ccc(NC(=O)c4ccccn4)cc3)C2)cc1` (stereo not drawn), the inhibition was -15.5% (inactive). Turning to `CCN1CCCC1CNC(=O)c1cc2c(=O)n(C)c3ccccc3c2n1C` (stereo not drawn), the inhibition is 18.3% (inactive). The same measure for `CCc1ccc(OCC(O)CN2CCN(CCO)CC2)cc1` (stereo not drawn): 19.2% (inactive); for `O=C(Nc1ccc(Cl)cc1)Nc1nnc(/C=C/c2ccccc2)s1`: 84.4% (active); for `Cc1ccc(CNC(=O)Cn2cnc3c(NCc4ccccc4)ncnc32)o1`: 28.2% (inactive).

Take `CCOc1ccc(C(C)=O)cc1COC(=O)CNC(=O)c1cccs1`: the inhibition is 26.9% (inactive). In the case of `CCN1C[C@@H]2[C@@H]3C(=O)N(Cc4ccccc4)C(=O)[C@@H]3[C@](Cc3ccccc3)(C(=O)OC)N2C1=NC1CCCCC1`, the inhibition is 44.3% (inactive). Under `COc1ccc(S(=O)(=O)N2CCOCC2)cc1NC(=O)Cc1coc2cc(C)ccc12` stands 3.68% (inactive). Under `CS(=O)(=O)N(CC(=O)Nc1ccc(Cl)c(Cl)c1)C1CCCCC1` stands 11.5% (inactive); under `COc1ccc(-c2ccc(Nc3ccc(S(=O)(=O)N4CCCC4)cc3)nn2)cc1OC`, 57.4% (active). For `CCOc1cc(N2CCOCC2)c(OCC)cc1NC(=O)COc1cccc(Cl)c1`, the inhibition was -4.41% (inactive). Under `Cc1nn(Cc2ccccc2)c(C)c1C(=O)NCCN1C(=O)S/C(=C\c2ccc(F)cc2)C1=O` stands 26.7% (inactive); under `COc1ccc(NC(=O)c2cccc3c2C(=O)N(CC2CCCO2)C3)cc1OC` (stereo not drawn), -24.7% (inactive). Take `COc1cc2[nH]c(=S)n(Cc3ccc(F)cc3)c(=O)c2cc1OC`: the inhibition was 81.3% (active).

`CC(=O)OCCC(C)C`: the inhibition was 9.67% (inactive). For the compound `O=C(c1nnc(-c2ccc(Cl)cc2)o1)C1CCCC1`, the inhibition is -34.3% (inactive). The same measure for `CCCCCCc1cc2cc(-c3nnc(-c4ccccc4)o3)c(=O)oc2cc1O`: 84.7% (active); for `CC(=O)NCc1ccc(-c2csc(NC(=O)CCCc3nc4ccccc4c(=O)[nH]3)n2)cc1`: 6.81% (inactive). The same measure for `C=CCOCCN(C)C1=NS(=O)(=O)c2ccccc21`: 5.66% (inactive). Consider `O=c1[nH]c(CN2CCOCC2)nc2cc(Cl)ccc12`, for which the inhibition is -2.08% (inactive). The same measure for `Cc1ccc(S(=O)(=O)N2CCN(C(=O)Cn3c(=O)cnc4ccccc43)CC2)c(C)c1`: 12.2% (inactive).

On to `O=C(N/N=C/c1sc(N2CCCCC2)nc1-c1cccs1)c1cccnc1`, for which the inhibition is 57.4% (active). Under `CCc1ccc(NC2Nc3cc(C)nn3S2)cc1` (stereo not drawn) stands -161% (inactive); under `COc1ccc2cc1Oc1ccc(cc1)C[C@H]1c3cc(c(OC)cc3CCN1C)Oc1c(O)c(OC)cc3c1[C@H](C2)N(C)CC3`, 98.4% (active). In the case of `CCOc1ccc(/C=N/NC(N)=S)cc1`, the inhibition was 10.2% (inactive). For the compound `CCCc1ccc(OCC(=O)NNC(=S)NC(=O)c2ccco2)cc1`, the inhibition was 50% (active). `COc1ccc2c(c1)c1nc3n(c(=O)c1n2CC(=O)Nc1ccccc1)CCS3`: the inhibition is 41.9% (inactive). Take `Cc1cccc(NC(=O)C2CCN(S(=O)(=O)c3cccc4cccnc34)CC2)c1`: the inhibition was 14% (inactive). Take `CC(C)(C)NC(=O)NC(=O)CN1CCC(Cc2ccccc2)CC1`: the inhibition was 12% (inactive). Take `O=C(Nc1ccc(C(F)(F)F)cc1)c1cccc(-n2cnnn2)c1`: the inhibition was -13.9% (inactive). For the compound `C=CCN(CC=C)C(=O)CN1C(=O)c2ccccc2C1=O`, the inhibition was 11.2% (inactive).

Consider `COc1ccc(CNC(=O)COC(=O)CCS(=O)(=O)c2ccc(C)cc2)cc1OC`, for which the inhibition was 21.8% (inactive). For `COc1ccc(S(=O)(=O)N2CCN(C(=O)N(C)C)C2C)cc1` (stereo not drawn), the inhibition was -11.6% (inactive).

`Oc1ccc(/C=N/Nc2nc(-c3ccccc3F)nc3ccccc23)c(O)c1`: the inhibition is 69% (active).

As to `Cc1nc(-c2ccc(Cl)cc2)sc1C1(C)CC(c2ccc(Br)cc2)=NO1` (stereo not drawn), the inhibition is 4.57% (inactive). As for `COc1ccc2nc(Nc3nc4ccc(NC(C)=O)cc4s3)sc2c1`, the inhibition was 79.7% (active).

As for `N#CCc1ccc(OC(=O)c2cccnc2)cc1`, the inhibition was 12.8% (inactive). With `O=C(Nc1ccc2sc3ccccc3c(=O)c2c1)c1ccccc1Cl`, the inhibition was -48% (inactive).

As usually defined, the inhibition is the drop in the measured response relative to a control, in per cent.
